Screens: PubChem BioAssay, Buhrlage Lab, Dana-Farber Cancer Institute and Novartis Institutes for BioMedical Research (Cambridge, Mass)
A selection: hits, their analogues and other compounds. The true share with any hit is near 11%.
USP28 block: inhibitors of human USP28 deubiquitinase. inhibition, % at 25 µM. 47,000 tested, 3% active. Ubiquitin carboxyl-terminal hydrolase 28 (Homo sapiens), Q96RU2. purified USP28, Ub-rhodamine cleavage fluorescence, 30 min
USP30 inh: inhibitors of human USP30 deubiquitinase. purified USP30, Ub-rhodamine cleavage fluorescence. inhibition, % at 25 µM. 47,000 tested, 5.3% active. AID 1645860, 2021
USP17 inh: inhibitors of human USP17 deubiquitinase | purified USP17, Ub-rhodamine cleavage fluorescence, 3 h | Ubiquitin carboxyl-terminal hydrolase 17-like protein 5 (Homo sapiens), A8MUK1 | inhibition, % at 50 µM | 47,000 tested, 6.5% active
Target sequence (A8MUK1 whole entry, looked up): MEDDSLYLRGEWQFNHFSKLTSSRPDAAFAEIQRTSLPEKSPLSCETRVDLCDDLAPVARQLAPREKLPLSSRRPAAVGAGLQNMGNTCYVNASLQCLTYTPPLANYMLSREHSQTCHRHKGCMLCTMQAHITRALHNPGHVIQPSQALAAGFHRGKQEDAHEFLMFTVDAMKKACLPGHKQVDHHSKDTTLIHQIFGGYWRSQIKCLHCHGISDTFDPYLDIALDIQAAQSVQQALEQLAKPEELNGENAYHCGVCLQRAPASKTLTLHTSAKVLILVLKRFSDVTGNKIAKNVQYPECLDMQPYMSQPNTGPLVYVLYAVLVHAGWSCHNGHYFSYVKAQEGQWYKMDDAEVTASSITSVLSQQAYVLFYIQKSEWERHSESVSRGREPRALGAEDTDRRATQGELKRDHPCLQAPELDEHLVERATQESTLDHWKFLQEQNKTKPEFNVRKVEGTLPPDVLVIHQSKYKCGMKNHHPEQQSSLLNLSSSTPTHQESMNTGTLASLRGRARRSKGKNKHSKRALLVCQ
OTUD3 inh: inhibitors of human OTUD3 deubiquitinase; purified OTUD3, Ub-rhodamine fluorescence, 2 h; inhibition, % at 25 µM; AID 1645858, 2021; 47,000 tested, 0.7% active; OTU domain-containing protein 3 (Homo sapiens), Q5T2D3
Each line names hits and unclear results; the compound was inactive in the other large screens. Cut-off read from the data, not from the text of the source: active = inhibition above about 30%; inactive = the rest.

Cc1ccc(CCNC(=O)C2CCCN(c3ncnc4onc(C)c34)C2)cc1 (stereo not drawn)	USP30 inh 35.6
COc1cc(C#N)ccc1OCc1ncc(-c2ccccc2)o1	none
O=C1COc2ccc(NC(=O)N3CCN(c4ncc(C(F)(F)F)cc4Cl)CC3)cc2N1	none
Cc1ccc(NC(=O)CCS(=O)(=O)c2ccc3c(c2)CC(=O)N3C)c(C)c1	none
CC1CCN(C(=O)CSc2nc(N)c3c4c(sc3n2)CN(C)CC4)CC1	none
COc1cccc2c1OCC(NS(=O)(=O)c1cc(C)ccc1C)C2 (stereo not drawn)	OTUD3 inh 82
O=c1[nH]c(C2CCN(S(=O)(=O)c3cccc4ccccc34)CC2)nc2c1nnn2Cc1ccccc1Cl	USP28 block 32.9, USP30 inh 31.4
O=C(Nc1nc(-c2ccccc2)c2ccccc2n1)c1ccc(Cl)cc1	USP28 block 34
O=C(c1cc(C2CC2)[nH]n1)N1CCN(Cc2ccccc2)CC1	USP30 inh 34
N#Cc1cccc(S(=O)(=O)N2CCc3nc4ccccc4n3CC2)c1	USP30 inh 51, USP17 inh 30
Cc1ccc(-c2c(C(=O)Nc3ccc(S(N)(=O)=O)cc3)oc(=O)c3ccccc23)cc1	USP17 inh 57
O=C(Cn1cnc2cc([N+](=O)[O-])ccc2c1=O)NCc1ccc2c(c1)OCO2	none
COc1ccc(NC(c2nnc(-c3ccccc3)o2)c2ccccc2F)c(OC)c1 (stereo not drawn)	none
Cn1c2ccccc2c(=O)c2c(=O)n(Cc3ccccc3)c(C3CCCCC3)nc21	USP30 inh 41.7
COc1ccc(NC(=O)Cc2ccccc2F)cc1S(=O)(=O)N1CCCCC1	none (no result: USP17 inh)
Cn1c(-c2nnc(SCC(=O)Nc3ccccc3F)o2)cc2ccccc21	USP28 block 41.1, USP30 inh 81.8, USP17 inh 43.2
O=C(Nc1ccc2ccccc2n1)c1ccc(Cl)cc1	USP30 inh 63, USP17 inh 30
O=C(CC(c1ccccc1)c1ccccc1)Nc1nnc(-c2ccccc2)o1	none
COc1ccccc1CC(=O)Nc1cccn2cnnc12	none
COc1ccc(Cn2c(C)cc(O)c(C(c3ccccc3)N3CCN(C)CC3)c2=O)cc1 (stereo not drawn)	none
Cc1ccccc1CNC(=O)CN1C(=O)C2CCCN2C(=O)c2cccc(C)c21 (stereo not drawn)	USP30 inh 37
O=C(CSc1nnc(-c2cccc(Cl)c2)o1)N1CCCc2ccccc21	USP30 inh 32.3
Cc1nnc2n1CCN(Cc1ccc(F)cc1Cl)C2	none
CC(=O)Nc1ccc(C(=O)NCc2ccccc2F)c(N2CCOCC2)c1	none
COc1cc(OC)c(NC(=O)c2cc(-c3ccccn3)n[nH]2)cc1Cl	none
CC(c1nnc(-c2ccccc2)o1)N1CCN(Cc2ccccc2)CC1 (stereo not drawn)	none
Cc1ccc(C(=O)N[C@@H](C)c2nnc3ccccn23)cc1	none
CC(C)C(=O)N1c2ncnn2C(c2ccccc2)CC1c1ccccc1 (stereo not drawn)	none
CCCCNC(=O)c1cc2cn(C3CC3)cc2s1	USP17 inh 41
Cc1ccc(N2CCN(C3=NC(C(=O)Nc4ccccc4)CC(=O)N3)CC2)cc1 (stereo not drawn)	none
COc1ccc(-c2nnc3ccc(SCC(=O)N4CCCc5ccccc54)nn23)cc1	none
CCC1(C)Cc2c(sc3nc(SCc4ccccc4F)nc(N)c23)CO1 (stereo not drawn)	none
COc1ccc(N2CCN(C(=O)CCCCCn3c(=O)[nH]c4ccccc4c3=O)CC2)cc1	none
Cc1onc(-c2ccccc2)c1CNC(=O)c1ccccc1C(=O)O	none
O=S(=O)(c1ccc(F)cc1)N1CCN(c2nnnn2-c2ccccc2)CC1	none
O=C(Nc1nc2c(s1)CN(C(=O)c1cc(-c3ccco3)on1)CC2)C1CCCO1 (stereo not drawn)	USP17 inh 33.3
O=C(C1CCC1)N1CCC(c2nc3c(nnn3Cc3c(Cl)cccc3Cl)c(=O)[nH]2)CC1	USP30 inh 36.4
COc1cccc(NC(=O)c2ccc(F)cc2Cl)c1	USP28 block 54
O=C(NC1CCCCC1)C1CCN(c2ccc(N3CCCCC3)nn2)CC1	none
Cc1cccc(OCc2cc(-c3ccccc3)no2)c1C	USP28 block 48
COc1ccc(CC(=O)Nc2ccccc2-c2nc3ccccc3[nH]2)cc1OC	USP30 inh 50, USP17 inh 76
CC(C)n1ncc2[nH]c(C3CCN(C4CCN(Cc5ccccn5)CC4)CC3)nc21	none
CC(Oc1ccccc1)C(=O)NCCn1c(=O)[nH]c2cncnc21 (stereo not drawn)	none
O=C(NCCC1=CCCCC1)c1cnc(-c2ccccc2)nc1-c1ccncc1	none
COc1ccc(Cn2nnc(-c3cccc(F)c3)n2)cc1F	USP28 block 49
O=c1[nH]c(C2CCN(S(=O)(=O)c3ccccc3)CC2)nc2c1nnn2Cc1c(Cl)cccc1Cl	USP30 inh 38.9
CC(C)C(=O)Nc1c(-c2ccccc2Cl)c(=O)c2ccccc2n1C	none
CC(=O)N1c2ccc(S(=O)(=O)N3CCC(C(=O)NCCN4CCN(c5ccccc5F)CC4)CC3)cc2CC1C (stereo not drawn)	none
CC(=O)N1CC2(CCN(C(=O)c3ccccn3)CC2)Nc2ccccc21	none
Cc1ccc(Cl)cc1NC(=O)c1cc(-c2ccccn2)n[nH]1	USP17 inh 73.1
O=c1c2cnc3nc(-c4cccnc4)nn3c2ccn1CCc1ccccc1	USP17 inh 51
CSc1cccc(NC(=O)C2Cc3ccccc3CN2C(=O)c2ccco2)c1 (stereo not drawn)	USP17 inh 31
CN1CC(c2nc3ccccc3n2Cc2c(F)cccc2Cl)CC1=O (stereo not drawn)	none
Cc1nc(NCc2ccccc2F)ncc1C(=O)NCc1ccccc1	USP17 inh 45.6
CC(NS(=O)(=O)c1cccc(Cl)c1)C(=O)O (stereo not drawn)	USP30 inh 30
Cc1ccc(C(=O)N2CC[C@@H]3CN(C(=O)c4ccccc4)[C@@H]3C2)cc1	none
Cc1ccc(C(=O)N2CCN(C(=O)CSc3nnc(N)s3)C2)cc1	none
COc1ccc(NC(=O)CN2CCN(c3ccc(C(C)=O)cc3)CC2)cc1S(=O)(=O)N1CCCCC1	USP30 inh 54, USP17 inh 36
COc1ccccc1NS(=O)(=O)c1ccc2oc(SCc3cn4c(C)cc(C)nc4n3)nc2c1	USP30 inh 31 (no result: USP17 inh)
O=C(Cn1c(=O)[nH]c2ccccc2c1=O)N1CCN(c2ccccc2F)CC1	USP30 inh 32
COc1ccccc1NC(=O)c1cnc2c(c1)c(=O)n(C)c(=O)n2-c1ccccc1	none
Cc1c(C(=O)N2CCCN(S(=O)(=O)c3ccc(F)cc3)CC2)oc2ccc(F)cc12	none
O=C(Nc1ccc(Cl)cc1)c1cc(-c2ccccn2)n[nH]1	none
Cc1nnc(NC(=O)c2cn(-c3ccc(Br)cc3)nn2)s1	USP30 inh 34.1
COc1ccc(CCN2C(=O)CCC2(C)C(=O)NCc2ccccc2)c(OC)c1 (stereo not drawn)	none
COc1ccccc1-n1ccnc(NC(=O)Nc2cccc(F)c2)c1=O	USP17 inh 46
